# In PubChem BioAssay AID593 (National Center for Advancing Translational Sciences (NCATS), 2007):
# The campaign covered roughly 59,000 compounds. About 540 (0.92%) were called active. About 33% were inconclusive and are not listed. No stated cut-off is given here; in the data, active means max fluorescein-equivalent concentration above about 10 nM; inconclusive means between about 1.1 nM and that limit; inactive means weaker than that. For the sample, actives were picked, then their nearest neighbours and some compounds at random.
# Assay: qHTS Assay for Spectroscopic Profiling in Fluorescein Spectral Region
# Details: Compound autofluorescence, 480/540 nm; max fluorescein-equivalent concentration: hits give high values; outcome: fluorescein-equivalent
# Source text: NIH Molecular Libraries Screening Centers Network [MLSCN]
# NIH Chemical Genomics Center [NCGC]
# Occasionally, the artifactual effect may originate from the compound's own spectral or other biophysical properties which generally tend to track its assay concentration. Pre-screening/profiling the library with respect to the compounds' spectral properties should help one exclude false positives early on. While the most informative fluorescent profiling data set is obtained by performing a full excitation and emission scan of each well by using a monochromator-based plate reader, such an approach is practical only on a very limited scale as scanning each well requires long time. An alternative approach, applied here, is to perform plate reader scans using selected excitation and emission wavelength pairs to generate a multidimensional relational database that correlates compound concentration and the respective relative fluorescence intensity at a given wavelength set. A standard curve of fluorescein present on each plate as six-point concentration series, was used to compute a normalized fluorescence response, termed dye-equivalent concentration, for each compound at each concentration.
# NCGC Assay Protocol Summary:
# 100 mM Tris buffer, pH 8.0
# The wells in columns 1 through 4 of a Kalypsys polypropylene 1536-well compound plate were filled with standard solutions of fluorophore corresponding to the spectral region of interest. Solutions of Fluorescein were placed in the following wells: Q1, R1: 3 mM, Q2, R2: 300 uM, Q3, R3: 30 uM, Q4, R4: zero (DMSO), S1, T1: 3 uM, S2, T2: 900 nM, S3, T3: 300 nM, S4, T4: zero (DMSO).
# Six uL of buffer were dispensed to 1536-well Greiner black plates. Compounds and dye standards (23 nL) were transferred via Kalypsys PinTool. The plates were incubated for 15 min at room temperature, and then read on ViewLux (Perkin-Elmer) High-throughput CCD imager using 480 nm and 540 nm excitation and emission filter set.
# Keywords: NIH Roadmap, MLSCN, MLI, MLSMR, qHTS, NCGC, Fluorescein, Fluorescent Profiling.
row,SMILES,max fluorescein-equivalent concentration
1,COc1cc(OC)cc(C(=O)Nc2ccc(-c3nc4ccccc4o3)c(O)c2)c1,inactive
2,Cc1cc(C(F)(F)F)nn1CC(=O)N1CCCC1,inactive
3,CC1(C)Cc2cccc(OCC(=O)Nc3nccs3)c2O1,inactive
4,COCCn1c(=O)c(CCc2ccccc2)nc2cnc(N3CCNCC3)nc21,inactive
5,Cc1cccn2c(=O)c3cc(C(=O)N4COCC4(C)C)n(C)c3nc12,inactive
6,COc1ccc(-c2c3c(=O)n(C)c(=O)n(C)c3cn2NC(C)=O)cc1,inactive
7,Cn1c(SCC(=O)c2cccs2)nnc1-c1ccco1,inactive
8,CC(=O)c1cc(C#N)c(SCC(=O)C(C)(C)C)nc1C,inactive
9,Cc1cc2c(cc1C)NC1=C(N2)O[C@H](c2c[nH]c3ccc(COc4ccccc4)cc23)C1=O,inactive
10,CCOC(=O)CSc1nc2sc3c(c2c(=O)[nH]1)CC(C)(C)OC3,inactive
11,N#CC1=C(N)Oc2n[nH]c(CSc3ccccc3)c2C12C(=O)Nc1ccccc12 (centres undefined),inactive
12,CC(=O)N1CCN(c2ccc(NCc3ccc(C(C)C)cc3)cc2)CC1,inactive
13,CN1CCN(Cc2nc3c(c(=O)n(C)c(=O)n3C)n2Cc2cccc3ccccc23)CC1,inactive
14,CC(C)NC(=O)N1CC[C@@]2(CCCN(C(=O)c3cccn3C)C2)C1,inactive
15,O=c1[nH]c(=O)n([C@H]2C[C@H](O)[C@H](CO)O2)cc1Br,inactive
16,CC(Sc1nc2ccccc2c(=O)n1Cc1ccco1)C(=O)c1ccccc1 (centres undefined),inactive
17,CN1C(=O)C[C@H](c2ccccc2)C1=O,inactive
18,CCOc1ccc2cc(C#N)c(SCC(=O)OC)nc2c1,inactive
19,O=C(c1ccncc1)N1CCC2(CCCN(C(c3ccccc3)c3ccccc3)C2)CC1,inactive
20,Cc1ccc(C(c2nnnn2CS(=O)(=O)c2ccc(C)cc2)N2CCC(C(N)=O)CC2)cc1 (centres undefined),inactive
21,Cc1ccc2c(c1)C(O)(CC(=O)c1cccnc1)C(=O)N2 (centres undefined),inactive
22,CN1CCN(C(=O)c2ccc(NS(=O)(=O)c3ccccc3)cc2)CC1,inactive
23,CC12CCC(C(=O)N(CCC#N)CCC#N)(CC1=O)C2(C)C (centres undefined),inactive
24,O=c1[nH]nc(CSCc2ccccc2Cl)[nH]1,inactive
25,COc1cccc(-c2cc(NCCc3c[nH]c4ccc(OC)cc34)ncn2)c1,inactive
26,O=C(O)C1CC=C(Cl)CC1C(=O)NCc1ccccc1 (centres undefined),inactive
27,COCCn1c(=O)c(CCc2ccccc2)nc2cncnc21,inactive

row,SMILES,max fluorescein-equivalent concentration
1,COc1ccc(C(=O)N(Cc2ccc(N(C)C)cc2)C2CCS(=O)(=O)C2)cc1 (centres undefined),inactive
2,CCCn1c(SCC(=O)c2ccc3c(c2)OCCO3)nnc1C(C)C,inactive
3,CC(=O)c1cc2c(cc1N)OCO2,inactive
4,C=C(C)Cn1c(SCC(=O)NCc2ccco2)nc2sc3c(c2c1=O)CCC3,inactive
5,Cc1ccsc1C(=O)OCC(=O)c1cc2ccccc2o1,inactive
6,O=S(=O)(c1cccs1)N1CCN(Cc2ccccc2)CC1,inactive
7,CCOC(=O)c1sc(NC(=O)c2cc(S(=O)(=O)N3CCOCC3)ccc2C)nc1C,inactive
8,Oc1ccc2ccccc2c1C=NCc1c(O)ccc2ccccc12,inactive
9,CN(c1ccccc1)c1ccc(/C=c2\s/c(=C(/C#N)C(=O)C(C)(C)C)n(Cc3ccco3)c2=O)cc1,34 nM (active)
10,O=c1[nH]c(-c2ccccc2)c(-c2ccccc2)[nH]1,inactive
11,C=CCn1c(COc2ccccc2C)nnc1SCC(=O)O,inactive
12,CCc1ccc2oc(-c3ccc(N)cc3)nc2c1,inactive
13,CCOCCCNS(=O)(=O)Cc1ccccc1,inactive
14,Cc1ccc(-c2noc(CN3CCN(Cc4ccccc4)CC3)n2)cc1,inactive
15,CCOC(=O)C1C(=O)NC(N2CCN(c3ccccc3)CC2)=NC1c1ccco1 (centres undefined),inactive
16,CCCCCC(=O)Nc1ccc2oc(-c3ccncc3)nc2c1,inactive
17,c1ccc2sc(SCCSc3nc4ccccc4s3)nc2c1,inactive
18,Cc1ccc(SCCN2C(=O)NC(C)(C)C2=O)cc1,inactive
19,C[C@H]1O[C@@H](CC(=O)O)Cc2c1c(O)c1c(O)cc(-c3cc(=O)c4c(=O)c5c(c(=O)c=4c3=O)C[C@H](CC(=O)O)O[C@@H]5C)c(O)c1c2O,inactive
20,O=C(c1ccco1)N1CCC2(CC1)CN(c1ncccn1)C2,inactive
21,O=C(c1ccc([N+](=O)[O-])cc1)[C@@H](Br)[C@@H](Br)c1ccnc2ccccc12,inactive
22,O=c1[nH]nc(Cc2ccccn2)c2ccccc12,inactive
23,CC(C)CSC[C@@H]1O[C@H](n2cnc3c(N)nccc32)[C@H](O)[C@@H]1O,inactive
24,COc1ccccc1N1CCN(Cc2nnnn2CCc2ccccc2)CC1,inactive
25,CCOc1ccc2[nH]c(=O)c(CN(CCCO)C(C)=O)cc2c1,inactive
26,COc1cccc(NC(=O)CN(C)S(=O)(=O)c2ccc(C)cc2)c1,inactive
27,CC(=O)c1ccc(NC(=O)N[C@@H](Cc2ccccc2)C(=O)O)cc1,inactive
